From PubChem BioAssay (NCATS) come the findings set out here.

Unmarked numbers belong to inactive results. Records with an inconclusive call do not appear. The source made the active and inactive calls. Unless noted, calls come from the whole dose curve; as a rule, active = well fitted curve in the direction sought with a large enough effect; inconclusive = small, poorly fitted or top-dose-only effect, or another doubt; inactive = no such curve, though single readings can be large; an effect the other way counts as inactive or inconclusive.

Test [1] concerns the target Lysosomal acid glucosylceramidase (Homo sapiens) (UniProt P04062). In words: Glucocerebrosidase-p2 (AID 348; in the data active = potency below about 10 µM; note: potency is the fitted concentration of half-maximal effect). The conditions noted are these: purified GBA, blue fluorogenic substrate, 40 min. The procedure, abridged:
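Normal human glucocerebrosidase (0.2 nM) with blue fluorogenic substrate (80 uM final) in citrate/phosphate pH 5.9 with 10mM sodium taurocholate, 0.01% tween-20; 40 min RT, NaOH/glycine stop; fluorescence Ex 365/Em 440; AC50 from a titration from 0.6 nM upwards.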

A short description of test [2]: AP1 Signaling Pathway (AID 357; active = well fitted curve in either direction with a large enough effect, not every such curve was filed as active;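 note: ME-180 reporter cells stimulated with EGF at its EC50 level; % is set by controls: 0 for no effect and ±100 for the full control effect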). The settings on record: ME-180 AP-1-bla reporter, EGF-induced, beta-lactamase ratio, 5 h; at 7.69 µM (top of the series) unless noted. The procedure, abridged: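 AP-1-bla ME-180 cells, Opti-MEM + 0.5% dialyzed FBS, plated overnight 37 °C. Cpd titration + EC50 EGF, 5 h 37 °C. CCF4 2.5 h RT; ex 405, em 460/530 ratio → %activity, AC50.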

Test [3] in a line: NFAT Signaling Pathway (AID 444; active = well fitted curve in either direction with a large enough effect, not every such curve was filed as active;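 note: carbachol stimulus at about its EC50 of 1 µM final; % is set by controls: 0 for no effect and ±100 for the full control effect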). The settings on record: Jurkat NFAT-bla M1, carbachol, beta-lactamase ratio, 5 h; at 7.69 µM (top of the series) unless noted. In outline: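 Read-out: CCF4 FRET ratio (460 nm/530 nm) after 1 h RT dye loading, used for %activity and AC50 from titration series. Cells: Jurkat NFAT-β-lactamase/M1 line, treated with compound plus 1 uM carbachol for 5 h, 37 °C.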

Test [4] can be described thus: Stat Signaling Pathway (AID 446; active = well fitted curve in either direction with a large enough effect, not every such curve was filed as active;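 note: ME-180 cervical cancer cells given 40 pM IL-6 alongside compound; SIE-controlled beta-lactamase reporter measured as 460/530 nm FRET emission ratio; % is set by controls: 0 for no effect and ±100 for the full control effect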). The conditions noted are these: ME-180 SIE beta-lactamase reporter, IL-6 stimulated, 5 h; at 7.69 µM (top of the series) unless noted. In outline:
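Overnight-plated ME-180 cells bearing a STAT Inducible Element beta-lactamase reporter; 5 h co-exposure to compound and 40 pM IL-6; values normalized to 300 pM IL-6 and 125 nM JAK inhibitor controls.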

For test [5], the target named is Glucocorticoid receptor (Homo sapiens) (UniProt P04150). Put plainly: GR-GFP Redistribution (AID 450;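 active = compounds whose dose series gives a full or clear partial fitted curve of increased nuclear translocation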; note: potency is the fitted concentration of half-maximal effect). The conditions noted are these: U2OS GR-GFP nuclear translocation, laser cytometry, 2 h.
For test [6] the target is unchanged. Put plainly: GR-EFC Redistribution (AID 451; calls by dose curve; note: potency is the fitted concentration of half-maximal effect). The settings on record: CHO-K1 GR-EFC translocation, beta-gal luminescence, 2 h. The procedure, abridged:
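Translocation of GR-ED fusion to nuclear EA restores b-gal, read by luminescence after 1 h room-temperature detection. Engineered CHO-K1 biosensor cells, 1,000/well, exposed 2 h at 37 C to titrations up to 46 uM final.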

Test [7] deals with Mitogen-activated protein kinase 10 (Mus musculus) (UniProt Q61831). In words: JNK3 AlphaScreen Assay (AID 530; active = well fitted curve in either direction with a large enough effect, not every such curve was filed as active;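 note: kinase came from lysate of stimulated human HepG2 cells; signal reports phosphorylation of biotinylated GST-cJun 1-79 at Ser73 with 10 µM ATP; % is set by controls: 0 for no effect and ±100 for the full control effect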). The settings on record: JNK3 lysate, c-Jun phosphorylation; series mostly up to 57.1 µM. In outline: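 qHTS titrations with 15 min compound pre-incubation before adding ATP (10 uM final). Read-out: AlphaScreen of Ser73-phosphorylated biotin-GST-cJun using HepG2 lysate JNK3 activated by IL-1β and TNFα.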
For orientation: In Alpha technology, singlet oxygen from a donor bead excites a nearby acceptor bead.

Test [8] addresses Dual specificity protein kinase CLK4 (Homo sapiens) (UniProt Q9HAZ1). Put plainly: qHTS Assay for Inhibitors of CDC-like Kinase 4 (Kinase-Glo Assay) (AID 1770). Note: % is set by controls: 0 for no effect and ±100 for the full control effect; nearly all actives have a fitted effect of over 65% in size. The settings on record: recombinant Clk4, Kinase-Glo ATP depletion luminescence; series mostly up to 66.7 µM. In outline:
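Readout: Kinase-Glo luminescence from ATP left after a 4.5 h room-temperature reaction of 25 nM Clk4 with 100 uM RS peptide and 1 uM ATP (final). Buffer: 25 mM Tris pH 7.5, 10 mM MgCl2.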
(In qHTS, concentration-response curves come from the screen itself.)

Test [9] has the same target. Put plainly: qHTS Assay for Inhibitors of CDC-like Kinase 4 (ADP-FP Assay) (AID 1795). Note: nearly all actives have a fitted effect of over 60% in size. Note: potency is the fitted concentration of half-maximal effect. The settings on record: Transcreener ADP fluorescence polarization; series mostly up to 50 µM. The procedure, abridged:
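FP readout: Orange Transcreener ADP2 tracer (4 nM) plus ADP antibody, read after 30 min at room temperature. Kinase step: 6.25 nM Clk4, 100 uM RS peptide, 1 uM ATP, pH 7.5, 1 h.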

In test [10] the target is Ubiquitin carboxyl-terminal hydrolase 1 (Homo sapiens) (UniProt O94782). Put plainly: Inhibitors of USP1/UAF1: Pilot qHTS (AID 504865).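 Note: rhodamine fluorescence freed from ubiquitin-rhodamine substrate followed over time; top concentration of the series differs between compounds; % is set by controls: 0 for no effect and ±100 for the full control effect; nearly all actives have a fitted effect of over 35% in size.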 The conditions noted are these: purified USP1/UAF1, Ub-rhodamine cleavage fluorescence; series mostly up to 54.9 µM. In outline:
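1nM USP1/UAF1 + cpd, 15 min RT; start w/ Ub-Rho 150nM final; kinetic FL 480/540 nm, 6 reads q60 s. Buffer 50mM HEPES pH 7.8, 0.5mM EDTA, 1mM TCEP, 0.01% Tween-20, 0.1 mg/ml BSA.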

A short description of test [11]: Primary qHTS for small molecule stabilizers of the endoplasmic reticulum resident proteome: Secreted ER Calcium Modulated Protein (SERCaMP) assay (AID 1508630). Note: % is set by controls: 0 for no effect and ±100 for the full control effect. The settings on record: SH-SY5Y GLuc-SERCaMP (Gaussia luciferase released on ER calcium loss) secretion, thapsigargin, luminescence; series mostly up to 38.4 µM. The procedure, abridged:
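The SH-SY5Y reporter protocol was run at 3 concentrations up to 38.3 uM (primary) or 11 concentrations (follow-up): 16 h compound, 100 nM thapsigargin for 4 h, then extracellular luciferase luminescence.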

Test [12] addresses Cytochrome P450 1A2 (Homo sapiens) (UniProt P05177). Put plainly: p450-cyp1a2 (AID 410; calls by dose curve; note: potency is the fitted concentration of half-maximal effect). The conditions noted are these: recombinant CYP1A2, luciferin-ME demethylation, luminescence; series mostly up to 57 µM. The procedure, abridged: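 O-Demethylation of luciferin 6' methyl ether by human CYP1A2 is monitored as luciferase luminescence. Substrate sits at Km (100uM); enzyme is 20nM. Values are scaled to 57 uM furafylline as maximal inhibition.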

Test [13] addresses Cytochrome P450 3A4 (Homo sapiens) (UniProt P08684). In words: qHTS Assay for Inhibitors and Substrates of Cytochrome P450 3A4 (AID 884). Note: potency is the fitted concentration of half-maximal effect; nearly all actives have a fitted effect of over 50% in size. The conditions noted are these: recombinant CYP3A4, Luciferin-PPXE luminescence; series mostly up to 57.1 µM. In outline: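 Luminescent readout of luciferin produced by CYP3A4 (20 nM) dealkylation of Luciferin-PPXE, 25 uM (its KM). NADPH-driven reaction ran 60 min at RT after 10 min compound preincubation; data scaled to 57 uM ketoconazole as 100% inhibition.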

Test [14] has the same target. In words: qHTS Assay for Activators of Cytochrome P450 3A4 (AID 885). Note: nearly all actives have a fitted effect of over 65% in size. The settings on record: recombinant CYP3A4, Luciferin-PPXE luminescence, 60 min; series mostly up to 57.1 µM. In outline: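 Using 20nM recombinant human CYP3A4 in potassium phosphate (200mM), substrate Luciferin-PPXE at 25uM, luminescent luciferin detection followed a 60-min RT NADPH reaction; data scaled to 57 uM ketoconazole.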

Test [15] has as its target 3',5'-cyclic-AMP phosphodiesterase 4B (Homo sapiens) (UniProt Q07343). In words: qHTS Assay for Inhibitors of PDE-IV (AID 607; active = well fitted activation curve with a large enough effect in the main read-out, with a control signal flat, not every such curve was filed as active; note: % of control where 0% means no effect). The settings on record: HEK293 ACTOne CNG channel cells, membrane potential fluorescence; series mostly up to 22.9 µM. In outline:
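Live HEK293 cells with a modified cyclic nucleotide-gated (CNG) channel report intracellular cAMP via membrane-potential dye fluorescence (ex 535/em 590 nm). Endogenous PDE-IV was targeted. Compounds were tested at up to 22.9 uM final; RO 20-1724 100 uM served as control.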

In test [16] the target is Cytochrome P450 2C9 (Homo sapiens) (UniProt P11712). Put plainly: qHTS Assay for Inhibitors and Substrates of Cytochrome P450 2C9 (AID 883). Note: % is set by controls: 0 for no effect and ±100 for the full control effect; nearly all actives have a fitted effect of over 60% in size. The conditions noted are these: recombinant CYP2C9, luciferin-H luminescence, 60 min; series mostly up to 57.1 µM. The procedure, abridged:
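Inhibition of CYP2C9 is scored as loss of luminescence, with 57uM sulphaphenazole defining 100% inhibition. Substrate Luciferin-H is used at 100uM, equal to its KM; enzyme at 10nM in 25mM KPO4, 60 min at 37C with NADPH regeneration.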

Test [17] in a line: qHTS Assay for Identification of Small Molecule Agonists for Hypoxia Response Element Signaling Pathway (AID 914; active = well fitted activation curve with a large enough effect in the signal ratio, with a control signal flat, not every such curve was filed as active; the % refers to the signal ratio; note: % of control where 0% means no effect). The settings on record: ME-180 (cervical carcinoma) HRE-bla reporter, beta-lactamase ratio, CoCl2, 17 h; activation: stronger effect = higher value. In outline:
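In Opti-MEM containing 0.5% dialyzed FBS and 10 mM HEPES, ME-180 HRE-bla cells received a compound titration and EC50 CoCl2. They were incubated 17 hours, then CCF4-loaded 2.5 hours at room temperature before ratio reading.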

Chain of Glucocorticoid receptor (Homo sapiens) (P04150 whole entry, looked up): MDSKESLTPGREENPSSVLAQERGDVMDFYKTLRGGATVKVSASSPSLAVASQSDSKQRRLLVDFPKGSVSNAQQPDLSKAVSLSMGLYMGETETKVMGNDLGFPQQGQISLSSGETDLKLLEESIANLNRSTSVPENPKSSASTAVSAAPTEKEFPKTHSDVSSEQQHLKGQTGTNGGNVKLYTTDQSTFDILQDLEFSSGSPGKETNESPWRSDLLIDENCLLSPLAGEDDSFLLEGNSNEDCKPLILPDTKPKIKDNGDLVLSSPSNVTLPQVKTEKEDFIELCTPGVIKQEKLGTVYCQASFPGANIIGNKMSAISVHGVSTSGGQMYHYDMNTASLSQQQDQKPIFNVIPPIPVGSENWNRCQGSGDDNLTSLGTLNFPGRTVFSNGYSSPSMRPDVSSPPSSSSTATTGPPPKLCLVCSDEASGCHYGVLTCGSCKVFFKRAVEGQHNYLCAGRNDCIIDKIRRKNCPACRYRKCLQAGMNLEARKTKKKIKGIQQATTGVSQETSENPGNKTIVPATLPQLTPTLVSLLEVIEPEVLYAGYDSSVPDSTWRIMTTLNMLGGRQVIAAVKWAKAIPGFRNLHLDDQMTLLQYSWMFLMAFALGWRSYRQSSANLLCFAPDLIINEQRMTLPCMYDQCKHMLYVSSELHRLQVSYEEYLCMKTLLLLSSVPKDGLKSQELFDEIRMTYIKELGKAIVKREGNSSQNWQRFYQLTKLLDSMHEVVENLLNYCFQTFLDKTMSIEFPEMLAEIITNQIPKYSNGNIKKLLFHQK
Chain of 3',5'-cyclic-AMP phosphodiesterase 4B (Homo sapiens) (Q07343 whole entry, looked up): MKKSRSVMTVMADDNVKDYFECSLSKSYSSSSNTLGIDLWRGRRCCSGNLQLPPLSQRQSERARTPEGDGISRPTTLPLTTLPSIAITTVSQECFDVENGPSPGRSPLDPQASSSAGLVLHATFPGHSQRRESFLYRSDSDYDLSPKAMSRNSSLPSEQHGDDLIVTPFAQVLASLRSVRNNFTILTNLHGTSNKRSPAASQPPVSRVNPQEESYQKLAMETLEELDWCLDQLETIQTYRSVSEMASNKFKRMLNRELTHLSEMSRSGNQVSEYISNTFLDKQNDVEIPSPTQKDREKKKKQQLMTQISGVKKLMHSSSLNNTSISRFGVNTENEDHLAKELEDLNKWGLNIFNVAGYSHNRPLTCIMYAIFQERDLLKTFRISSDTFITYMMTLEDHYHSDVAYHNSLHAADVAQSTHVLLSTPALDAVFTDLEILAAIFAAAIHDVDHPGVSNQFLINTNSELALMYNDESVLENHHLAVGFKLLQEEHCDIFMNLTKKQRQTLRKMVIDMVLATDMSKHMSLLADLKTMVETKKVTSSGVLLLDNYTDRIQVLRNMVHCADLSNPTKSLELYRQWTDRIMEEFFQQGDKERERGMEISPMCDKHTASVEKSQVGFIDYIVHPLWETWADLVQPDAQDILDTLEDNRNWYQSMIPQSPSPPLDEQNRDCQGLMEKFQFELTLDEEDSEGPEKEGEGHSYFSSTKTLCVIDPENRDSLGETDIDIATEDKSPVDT
Chain of Ubiquitin carboxyl-terminal hydrolase 1 (Homo sapiens) (O94782 whole entry, looked up): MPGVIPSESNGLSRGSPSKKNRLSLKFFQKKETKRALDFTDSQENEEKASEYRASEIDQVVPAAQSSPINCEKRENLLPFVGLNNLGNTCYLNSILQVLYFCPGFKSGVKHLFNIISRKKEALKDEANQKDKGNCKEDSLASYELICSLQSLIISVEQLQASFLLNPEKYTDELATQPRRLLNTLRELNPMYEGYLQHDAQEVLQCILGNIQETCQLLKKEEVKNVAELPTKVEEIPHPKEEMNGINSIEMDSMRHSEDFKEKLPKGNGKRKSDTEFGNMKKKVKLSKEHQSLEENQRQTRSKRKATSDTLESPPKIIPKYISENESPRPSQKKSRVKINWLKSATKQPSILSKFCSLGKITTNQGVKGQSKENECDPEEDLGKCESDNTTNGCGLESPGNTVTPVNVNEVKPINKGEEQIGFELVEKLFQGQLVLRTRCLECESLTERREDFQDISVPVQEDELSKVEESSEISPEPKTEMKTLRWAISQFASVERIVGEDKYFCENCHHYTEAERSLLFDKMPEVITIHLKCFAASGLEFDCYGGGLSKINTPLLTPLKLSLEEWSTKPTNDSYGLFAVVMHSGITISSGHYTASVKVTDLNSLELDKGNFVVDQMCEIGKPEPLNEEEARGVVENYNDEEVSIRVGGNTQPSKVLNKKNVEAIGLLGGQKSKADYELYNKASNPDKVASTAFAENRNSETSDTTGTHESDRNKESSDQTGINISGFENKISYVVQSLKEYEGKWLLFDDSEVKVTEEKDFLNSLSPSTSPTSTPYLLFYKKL
Chain of Lysosomal acid glucosylceramidase (Homo sapiens) (P04062 whole entry, looked up): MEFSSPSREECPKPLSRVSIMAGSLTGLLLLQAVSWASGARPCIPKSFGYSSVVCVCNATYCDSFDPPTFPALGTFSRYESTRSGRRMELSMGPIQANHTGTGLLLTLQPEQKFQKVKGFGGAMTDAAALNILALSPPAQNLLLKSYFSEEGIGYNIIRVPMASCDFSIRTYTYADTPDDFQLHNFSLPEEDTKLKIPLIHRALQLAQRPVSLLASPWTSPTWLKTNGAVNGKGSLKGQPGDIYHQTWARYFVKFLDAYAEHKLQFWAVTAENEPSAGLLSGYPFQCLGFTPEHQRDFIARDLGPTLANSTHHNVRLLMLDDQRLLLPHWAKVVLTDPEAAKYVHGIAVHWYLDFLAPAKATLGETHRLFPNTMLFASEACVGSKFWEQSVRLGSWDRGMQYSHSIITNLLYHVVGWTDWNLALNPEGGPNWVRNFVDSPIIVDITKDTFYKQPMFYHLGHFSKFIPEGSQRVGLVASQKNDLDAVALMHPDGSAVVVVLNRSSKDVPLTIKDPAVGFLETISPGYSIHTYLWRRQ
Chain of Dual specificity protein kinase CLK4 (Homo sapiens) (Q9HAZ1 whole entry, looked up): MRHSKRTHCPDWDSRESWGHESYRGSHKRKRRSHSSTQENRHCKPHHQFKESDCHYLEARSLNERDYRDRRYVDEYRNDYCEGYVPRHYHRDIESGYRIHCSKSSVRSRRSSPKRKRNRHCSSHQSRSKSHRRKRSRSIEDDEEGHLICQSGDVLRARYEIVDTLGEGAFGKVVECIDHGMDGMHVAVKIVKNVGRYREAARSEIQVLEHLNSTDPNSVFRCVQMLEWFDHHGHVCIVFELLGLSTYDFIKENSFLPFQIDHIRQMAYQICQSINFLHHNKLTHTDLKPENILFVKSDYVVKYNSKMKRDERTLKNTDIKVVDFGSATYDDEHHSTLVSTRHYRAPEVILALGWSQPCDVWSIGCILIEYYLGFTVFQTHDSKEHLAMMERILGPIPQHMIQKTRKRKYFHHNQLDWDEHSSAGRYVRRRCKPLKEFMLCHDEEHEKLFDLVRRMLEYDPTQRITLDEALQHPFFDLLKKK
Chain of Cytochrome P450 3A4 (Homo sapiens) (P08684 whole entry, looked up): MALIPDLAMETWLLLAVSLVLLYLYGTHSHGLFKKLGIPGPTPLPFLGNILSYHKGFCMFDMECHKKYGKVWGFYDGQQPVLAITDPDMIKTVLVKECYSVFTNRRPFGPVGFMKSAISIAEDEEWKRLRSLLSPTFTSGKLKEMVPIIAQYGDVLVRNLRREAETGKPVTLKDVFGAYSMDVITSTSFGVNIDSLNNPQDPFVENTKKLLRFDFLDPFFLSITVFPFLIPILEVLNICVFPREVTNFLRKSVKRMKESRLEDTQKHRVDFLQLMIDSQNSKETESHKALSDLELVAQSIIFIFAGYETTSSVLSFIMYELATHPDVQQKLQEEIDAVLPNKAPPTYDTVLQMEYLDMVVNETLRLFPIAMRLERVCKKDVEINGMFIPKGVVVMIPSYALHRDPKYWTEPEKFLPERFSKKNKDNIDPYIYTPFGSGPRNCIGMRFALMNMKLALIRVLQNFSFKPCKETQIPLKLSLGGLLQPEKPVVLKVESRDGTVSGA
Chain of Cytochrome P450 1A2 (Homo sapiens) (P05177 whole entry, looked up): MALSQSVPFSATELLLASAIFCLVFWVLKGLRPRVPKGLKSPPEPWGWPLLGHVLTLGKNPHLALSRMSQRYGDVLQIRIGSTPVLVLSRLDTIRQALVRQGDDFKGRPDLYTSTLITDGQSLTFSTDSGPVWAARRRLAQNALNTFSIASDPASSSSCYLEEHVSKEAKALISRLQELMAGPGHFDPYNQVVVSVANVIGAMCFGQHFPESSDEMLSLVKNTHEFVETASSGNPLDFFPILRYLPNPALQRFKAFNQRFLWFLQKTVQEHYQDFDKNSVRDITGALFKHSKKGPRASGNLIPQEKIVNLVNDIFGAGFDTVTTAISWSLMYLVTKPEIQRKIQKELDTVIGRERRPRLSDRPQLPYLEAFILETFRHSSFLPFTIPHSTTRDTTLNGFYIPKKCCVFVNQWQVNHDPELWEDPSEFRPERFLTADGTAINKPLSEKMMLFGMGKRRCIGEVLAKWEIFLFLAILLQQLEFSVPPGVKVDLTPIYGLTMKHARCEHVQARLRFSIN
Chain of Cytochrome P450 2C9 (Homo sapiens) (P11712 whole entry, looked up): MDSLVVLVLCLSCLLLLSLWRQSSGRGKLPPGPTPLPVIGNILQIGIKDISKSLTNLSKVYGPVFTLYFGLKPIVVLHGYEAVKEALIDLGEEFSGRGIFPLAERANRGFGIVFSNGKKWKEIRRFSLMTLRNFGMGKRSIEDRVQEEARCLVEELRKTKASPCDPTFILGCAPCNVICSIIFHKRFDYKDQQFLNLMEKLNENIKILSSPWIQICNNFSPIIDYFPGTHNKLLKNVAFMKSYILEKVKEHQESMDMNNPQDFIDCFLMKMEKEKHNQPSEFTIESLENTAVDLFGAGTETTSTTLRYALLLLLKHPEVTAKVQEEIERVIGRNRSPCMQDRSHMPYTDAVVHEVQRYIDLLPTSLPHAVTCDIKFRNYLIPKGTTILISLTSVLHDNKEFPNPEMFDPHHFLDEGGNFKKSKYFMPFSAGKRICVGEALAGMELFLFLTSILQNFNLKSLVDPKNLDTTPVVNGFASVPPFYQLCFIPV

Turning to `Cn1c(=O)c(-c2ccc(F)cc2)nc2cnc(Nc3ccccc3)nc21`, the Potency in test [1] is over 11.4 µM; in test [5], over 9.22 µM; in [6], over 46 µM. Also, the activity change, negative = inhibition in [2] is 4.86%; in test [3], -9.42%. Also, in test [4], the activity, negative = inhibition is -5.13%. The Potency entry in test [7], in [8], in test [9] and in test [10] was “inactive” each time. Besides, the outcome in test [11] was inactive.

For `c1ccc2c(N3CCOCC3)nc(-c3ccoc3)nc2c1`, the Potency was over 11.4 µM in test [1]; 1.26 µM (active) in [12]; over 46 µM in [5]; over 46 µM in test [6]; 6.31 µM (active) in test [13]; 14.1 µM (active) in [9]. The activity change, negative = inhibition in test [2] is -5.2%; in test [3], 12.4%. Also, the activity, negative = inhibition in [4] was -2.69%. Further, the Potency entry in test [7], in test [14], in test [8] and in test [10] was “inactive” in each case. The outcome in [11] was inactive.

`CN(Cc1ccco1)c1cc(-c2ccccc2C(F)(F)F)ncn1`: the Potency in test [1] is over 11.4 µM; in test [5], over 46 µM; in test [6], over 46 µM. In addition, the activity change, negative = inhibition in [2] was 9.11%; in [3], -16.3%. The activity, negative = inhibition in test [4] is 3.49%. Besides, the Potency result in [7], in test [15], in test [8], in test [9] and in test [10] was “inactive” each time. Also, in [11], the result was inactive.

On to `COc1ccc(CNc2nc(-c3ccc(N(C)C)cc3)nc3ccccc23)c(OC)c1`, for which the Potency in test [1] was over 11.4 µM; in test [5] it was over 46 µM; in test [6], over 46 µM. Besides, the activity change, negative = inhibition in [2] was 5.6%. Moreover, the activity, negative = inhibition in test [4] is 23.2%. Besides, the Potency entry in test [7], in [15], in test [14], in test [8], in test [9] and in test [10] was “inactive” throughout. The result in test [11] was inactive.

As to `COc1ncc2nc(-c3cn(C)c4ccccc34)c(=O)n(-c3ccccc3)c2n1`, the Potency in [1] was over 11.4 µM; in test [12] it was 5.01 µM (active); in test [5], over 9.22 µM; in [6], over 46 µM. Further, the activity change, negative = inhibition in [2] is -0.341%; in test [3], -18.5%. Further, the activity, negative = inhibition in test [4] was 6.13%. In addition, the Potency result in test [7], in [16], in test [14], in test [8], in [9] and in test [10] was “inactive” throughout. Further, the outcome in test [11] was inactive.

As to `Cn1c(=O)c(-c2cccc(F)c2)nc2cncnc21`, the Potency was over 11.4 µM in [1], over 9.22 µM in test [5] and over 46 µM in [6]. Moreover, the activity change, negative = inhibition in test [2] is -15.2%; in test [3], 8.36%. For the same molecule, the activity, negative = inhibition in test [4] was -5.84%. For the same molecule, the Potency entry in test [7], in test [15], in test [14], in [8], in [9] and in [10] was “inactive” in each case. Besides, the activation in [17] is -8.58%. In addition, the outcome in [11] was inactive.

For `COc1cccc(Cn2c(=O)c(-c3ccc(F)cc3)nc3cncnc32)c1`, the Potency in test [1] is over 11.4 µM; in [5] it was over 9.22 µM; in [6] it was over 46 µM. The activity change, negative = inhibition in test [2] was -16.6%; in test [3], -9.33%. Further, the activity, negative = inhibition in [4] was -13.6%. Besides, the Potency entry in [7], in test [8], in [9] and in [10] was “inactive” each time. The result in test [11] was inactive.
